Results from PubChem BioAssay (EPA / NIEHS).
Records with an inconclusive call do not appear. Active and inactive are the calls of the source. How the source made its calls, unless noted: active means hit-call score of the fitted dose curve at least 0.9, where 1 is the maximum; inconclusive means response in the unintended direction; inactive means score below 0.9.

How the values were obtained:
[1] = TOX21_p53_BLA_p2_viability: Viability Assessment in the Tox21 HCT-116 p53 Agonism Beta-lactamase Assay, Phase 2 (AID 2283591);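 further: actives lower the ATP signal meaning cytotoxicity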
Outline: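 Cytotoxicity readout: CellTiter-Glo ATP luminescence, 30 min at room temperature, after the beta-lactamase read. Cells were HCT116 exposed 16 h at 37C to compounds pin-transferred at 217-fold dilution from DMSO stocks.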

[2] = biological target: Cellular tumor antigen p53 (Homo sapiens) (UniProt P04637); experiment: TOX21_p53_BLA_p2_ratio: Tox21 HCT-116 p53 Agonism Beta-lactamase Assay, Ratio, Phase 2 (AID 2283592)
Chain of Cellular tumor antigen p53 (Homo sapiens) (P04637 whole entry, looked up): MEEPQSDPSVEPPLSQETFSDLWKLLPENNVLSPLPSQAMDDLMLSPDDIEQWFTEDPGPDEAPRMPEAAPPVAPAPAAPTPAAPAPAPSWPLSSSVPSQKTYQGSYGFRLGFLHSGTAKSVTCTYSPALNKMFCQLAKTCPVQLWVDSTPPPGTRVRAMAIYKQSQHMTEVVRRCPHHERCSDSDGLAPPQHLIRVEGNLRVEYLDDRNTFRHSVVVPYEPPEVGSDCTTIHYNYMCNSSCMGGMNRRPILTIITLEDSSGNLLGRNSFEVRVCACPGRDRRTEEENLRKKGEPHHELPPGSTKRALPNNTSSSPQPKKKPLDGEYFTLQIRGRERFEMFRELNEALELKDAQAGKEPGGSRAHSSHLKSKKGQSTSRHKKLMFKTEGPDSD
Outline: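 First, HCT116 reporter cells settle for 5 h at 37C. Next, DMSO compound solutions are pinned in (217-fold dilution) and left 16 h. Finally, CCF4-AM substrate is loaded 2 h at room temperature and the 460/530 nm ratio read.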

[3] = biological target: Cellular tumor antigen p53 (Homo sapiens) (UniProt P04637); experiment: TOX21_p53_BLA_p3_ratio: Tox21 HCT-116 p53 Agonism Beta-lactamase Assay, Ratio, Phase 3 (AID 2283596)
Outline: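 Cells were seeded at 4000/well, rested 5 h at 37C, then dosed with DMSO compound solutions (217-fold dilution) for 16 h. CCF4-AM substrate was loaded for 2 h at room temperature, and the 460/530 nm emission ratio was fitted for gain of signal versus DMSO.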

[4] = biological target: Cellular tumor antigen p53 (Homo sapiens) (UniProt P04637); experiment: TOX21_p53_BLA_p5_ratio: Tox21 HCT-116 p53 Agonism Beta-lactamase Assay, Ratio, Phase 5 (AID 2283599)
Outline: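 Beta-lactamase reporter ratio (blue 460 nm over green 530 nm, 405 nm excitation) after 2 h CCF4-AM loading, in HCT-116 cells exposed 16 h at 37 C to compounds pinned at 217-fold dilution. Increases relative to DMSO baseline scored.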

[5] = TOX21_p53_BLA_p5_viability: Viability Assessment in the Tox21 HCT-116 p53 Agonism Beta-lactamase Assay, Phase 5 (AID 2283600)
Outline: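 Decreased CellTiter-Glo luminescence denotes lost viability. Exposure: 16 h at 37C, 5% CO2, with compounds from DMSO stocks diluted 217-fold in wells of 4000 cells.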

[6] = biological target: Cellular tumor antigen p53 (Homo sapiens) (UniProt P04637); experiment: TOX21_p53_BLA_p4_ratio: Tox21 HCT-116 p53 Agonism Beta-lactamase Assay, Ratio, Phase 4 (AID 2283601)
Outline: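 Signal is the blue/green (460nm/530nm) ratio of cleaved versus uncleaved CCF4-AM substrate, read after 2 h substrate loading. Cells were HCT116 carrying the p53-responsive beta-lactamase reporter, dosed 16 h at 37C, 5% CO2; CellTiter-Glo measured in parallel.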

[7] = CCTE_Harrill_HTTr_Viability_MCF7: CCTE's 6-hour Cell Viability Assessment for the High-Throughput Transcriptomics (HTTr) Platform, in MCF-7 cells cultured in DMEM + 10% fetal bovine serum, Harrill Lab (AID 2284010; active means hit-call score of the fitted dose curve at least 0.9, where 1 is the maximum; inactive means score below 0.9)
Outline: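 Propidium iodide exclusion, imaged by high-content analysis, gauged viability after a six-hour exposure across eight concentrations. Cells were MCF-7 grown in DMEM with 10% fetal bovine serum; fits run in both directions against DMSO.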

[8] = CCTE_Harrill_HTTr_Apoptosis_MCF7: CCTE's 6-hour Apoptosis Assessment for the High-Throughput Transcriptomics (HTTr) Platform, in MCF-7 cells cultured in DMEM + 10% fetal bovine serum, Harrill Lab (AID 2284011; active means hit-call score of the fitted dose curve at least 0.9, where 1 is the maximum; inactive means score below 0.9)
Outline: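 MCF-7 cells in DMEM + 10% FBS exposed 6 h to chemicals over an eight-point dilution series. Caspase-3/7 activation imaged by high-content CellEvent Green staining; fitted bidirectionally versus DMSO.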

[9] = CCTE_Harrill_HTTr_CellCount_MCF7: CCTE's Cell Proliferation Assessment for the High-Throughput Transcriptomics (HTTr) Platform, Harrill Lab (AID 2284012);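 further: cells exposed to compound for six hours; intended direction is loss of nuclei count meaning fewer cells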
Outline: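 Cell count from high-content imaging of Hoechst-labeled nuclei serves as viability/growth readout. Chemicals were applied to MCF-7 cells in eight concentrations for six hours, with fitting in both directions relative to DMSO.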

[10] = ACEA_ER_AUC_viability: ACEA Biosciences xCELLigence Real-Time Cell Analysis on Estrogen Receptor Agonism for Viability (AID 2283782);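 further: hit means loss of impedance signal meaning reduced cell growth or viability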
Outline: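 Viability endpoint: reduced impedance area under the curve relative to DMSO, recorded by real-time electrode sensing over ~80 h of continuous exposure. Duplicate plates of T47D in hormone-depleted medium; eight concentrations, 1:4 dilutions, 100 uM maximum.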

Measured: AC50

CCCCC
inactive: [1] | [2] | [3] | [4] | [5] | [6]

CCC(=O)OC(=O)CC
inactive: [1] | [2] | [3] | [4] | [5] | [6]

c1coc(Cn2cccc2)c1
inactive: [1] | [2] | [3] | [4] | [5] | [6]

NCCCNCCCCNC(=O)C(O)NC(=O)CCCCCCN=C(N)N (stereo not given)
inactive: [1] | [2] | [3] | [4] | [5] | [6]

CCC(=O)OC
inactive: [1] | [3] | [4] | [5] | [6]
active: [2] 82.7 µM

CC(C)[C@@H](N)C(=O)O
inactive: [1] | [2] | [3] | [4] | [5] | [6]

CC1CCc2cc(F)cc3c(=O)c(C(=O)O)cn1c23 (stereo not given)
inactive: [1] | [2] | [3] | [4] | [5] | [6]

Nc1cc(=O)[nH]c(N)n1
inactive: [1] | [2] | [3] | [4] | [5] | [6]

C#CCN(C)CCCOc1ccc(Cl)cc1Cl
inactive: [1] | [2] | [3] | [4] | [5] | [6]

O=C(O)CNC(=O)c1ccc([N+](=O)[O-])cc1
inactive: [1] | [2] | [3] | [4] | [5] | [6]

CC1=C(/C=C/C(C)=C/C=C/C(C)=C/C=C/C=C(C)/C=C/C=C(C)/C=C/C2=C(C)CCCC2(C)C)C(C)(C)CCC1
inactive: [1] | [2] | [3] | [4] | [5] | [6]

CCCCCC=CCC1CC(=O)OC1=O (stereo not given)
inactive: [1] | [2] | [3] | [4] | [5] | [6]

CC(=O)N[C@@H](CC(C)C)C(=O)O
inactive: [1] | [2] | [3] | [4] | [5] | [6]

CN(C)CCC(c1ccccc1)c1ccccn1 (stereo not given)
inactive: [1] | [2] | [3] | [4] | [5] | [6]

Cc1cc(=O)oc2cc(O)cc(O)c12
inactive: [1] | [2] | [3] | [4] | [5]
active: [6] 41.7 µM

C/C=C/c1ccc(OCC)c(O)c1
inactive: [1] | [2] | [3] | [4] | [5] | [6]

CCN(CC)c1cccc(O)c1
inactive: [1] | [2] | [3] | [4] | [5] | [6]

CCCCCCCCCCCCCCCC(=O)NCCO
inactive: [1] | [2] | [3] | [4] | [5] | [6]

CCCCCCCC
inactive: [1] | [2] | [3] | [4] | [5] | [6]

C/C=C/C=C/CO
inactive: [1] | [2] | [3] | [4] | [5] | [6]

NC[C@@H]1O[C@H](O[C@H]2[C@@H](O)[C@H](O[C@@H]3[C@@H](O)[C@H](N)C[C@H](N)[C@H]3O[C@H]3O[C@H](CO)[C@@H](O)[C@H](O)[C@H]3N)O[C@@H]2CO)[C@H](N)[C@@H](O)[C@@H]1O
inactive: [1] | [2] | [3] | [4] | [6]

ON=C1CCCC1
inactive: [1] | [2] | [3] | [4] | [6]

CC12CCC(C1)C(C)(C)C2=O (stereo not given)
inactive: [1] | [2] | [3] | [4] | [6]

CC(=O)N[C@@H]([C@@H](O)[C@H](O)[C@H](O)CO)[C@@H](O)CC(=O)C(=O)O
inactive: [1] | [2] | [3] | [4] | [6]

NC(=O)N[C@@H](CCC(=O)O)C(=O)O
inactive: [1] | [2] | [3] | [4] | [6]

OCCCC1CCCCC1
not listed: [6] | [10]
inactive: all other assays above

C=CCSCC1Nc2cc(Cl)c(S(N)(=O)=O)cc2S(=O)(=O)N1 (stereo not given)
active: [4] 0.059 nM
inactive: [1] | [2] | [3] | [6]

CC(=C(CCOP(=O)(O)O)SC(=O)c1ccccc1)N(C=O)Cc1cnc(C)nc1N
inactive: [1] | [2] | [3] | [4] | [6]

CN(C)CCC=C1c2ccccc2CSc2ccccc21
inactive: [1] | [2] | [3] | [4]
active: [6] 16.6 µM

C=CC(=O)OCCOC(=O)CCC(=O)O
inactive: [1] | [2] | [3] | [4] | [6]

NCCO/C=C/[C@H](N)C(=O)O
inactive: [1] | [2] | [3] | [4] | [5] | [6]

CC/C=C\C/C=C\C/C=C\C/C=C\C/C=C\C/C=C\CCC(=O)O
inactive: [1] | [2] | [3] | [4] | [6]

CC(C)(CO)[C@@H](O)C(=O)NCCC(=O)NCCSSCCNC(=O)CCNC(=O)[C@H](O)C(C)(C)CO
inactive: [1] | [2] | [3] | [4] | [6]

CC(C)OC(=O)Nc1ccc2nc(-c3cscn3)[nH]c2c1
inactive: [1]
active: [2] 1.52 µM | [3] 2.6 µM | [4] 2330 nM | [6] 1.09 µM

CN(C)c1ccc(CCO)cc1
inactive: [1] | [2] | [3] | [4] | [6]

NC(=O)[C@@H]1CCCN1C(=O)[C@H](Cc1cnc[nH]1)NC(=O)[C@@H]1CCC(=O)N1
inactive: [1] | [2] | [3] | [4] | [6]

C[C@@]12C(=O)OC(=O)[C@]1(C)C1CCC2O1
active: [2] 0.446 µM | [6] 2.91 µM
inactive: [1] | [3] | [4] | [5]

CCOC(=O)c1c[nH]c2cc(OCC(C)C)c(OCC(C)C)cc2c1=O
inactive: [1] | [2] | [3] | [4] | [5] | [6]

Oc1cc(O)c(Cl)cc1Cl
active: [2] 64.5 µM
inactive: [1] | [3] | [4] | [6]

N#Cc1c(N(CC(=O)O)CC(=O)O)sc(C(=O)O)c1CC(=O)O
inactive: [1] | [2] | [3] | [4] | [6]

O=C(O)c1ccccc1C(=O)Nc1ccc(S(=O)(=O)Nc2nccs2)cc1
inactive: [1] | [2] | [3] | [4] | [6]

O=C(O)[C@H](CC(=O)N1C[C@H]2CCCC[C@H]2C1)Cc1ccccc1
inactive: [1] | [2] | [3] | [4] | [6]

CN(C)CCC[C@@]1(c2ccc(F)cc2)OCc2cc(C#N)ccc21
inactive: [1] | [2] | [3] | [4] | [6]

COC(=O)CCCCCCCCC(=O)OC
inactive: [1] | [2] | [3] | [4] | [6]

CCN(CC)CCOC(=O)c1ccc(N)cc1Cl
inactive: [1] | [2] | [3] | [4] | [6]

CC1(C)[C@H](C(=O)O)N2C(=O)C[C@H]2S1(=O)=O
inactive: [1] | [2] | [3] | [4] | [6]

FC(F)(F)C(F)(F)C(F)(F)C(F)(F)C(F)(F)F
inactive: [1] | [2] | [3] | [4] | [6]

OC[C@@H](O)C(O)[C@H](O)CO
inactive: [1] | [2] | [3] | [4] | [6]

CN1CCCCC1CCN1c2ccccc2Sc2ccc(S(C)=O)cc21 (stereo not given)
inactive: [1] | [2] | [3] | [4] | [6]

C[C@@H]1CN(c2c(F)c(N)c3c(=O)c(C(=O)O)cn(C4CC4)c3c2F)C[C@H](C)N1
not listed: [10]
inactive: all other assays above

CC[C@@H](C(=O)[C@@H](C)[C@@H](O)[C@H](C)[C@@H]1O[C@@H]([C@@H](CC)C(=O)O)CC[C@@H]1C)[C@H]1O[C@]2(C=C[C@@H](O)[C@]3(CC[C@@](C)([C@H]4CC[C@](O)(CC)[C@H](C)O4)O3)O2)[C@H](C)C[C@@H]1C
inactive: [1] | [2] | [3] | [4] | [6]

Cc1cccc(Br)c1
inactive: [1] | [2] | [3] | [4] | [6]

Nc1nc2ccc(OC(F)(F)F)cc2s1
inactive: [1]
active: [2] 7.3 µM | [3] 7.29 µM | [4] 23900 nM | [6] 11.3 µM

CN1CCC(=C2c3ccccc3C=Cc3ccccc32)CC1
active: [1] 39.3 µM | [2] 43.2 µM
inactive: [3] | [4] | [6]

O=C1OCCN1N=Cc1ccc([N+](=O)[O-])o1
not listed: [9] | [10]
inactive: all other assays above

c1ccc2c(c1)OCC(CN1CCCCC1)O2 (stereo not given)
inactive: [1] | [2] | [3] | [4] | [6]

CCCC/C=C/CCCCO
active: [10] 50 µM
not listed: [7] | [8] | [9]
inactive: all other assays above
